Experimental data published in article PMC7862700, “An all-to-all approach to the identification of sequence-specific readers for epigenetic DNA modifications on cytosine”.

Assays:
Experiment in all cases: DAPPL (digital affinity profiling via proximity ligation, sequencing); 10 mM Tris-HCl pH 7.5, 50 mM NaCl, 1 mM DTT, 4% glycerol, room temperature, 30 min; GST-TFs on glutathione beads, 16-mer random dsDNA library, 0.1% formaldehyde crosslink after washing; high values mean tight binding
Settings in all cases: protein: recombinant; tags: N-terminal GST; dsDNA, one strand shown
[1] = target: T1, FLI1 (Homo sapiens, UniProt Q01543 1-452)
T1 sequence: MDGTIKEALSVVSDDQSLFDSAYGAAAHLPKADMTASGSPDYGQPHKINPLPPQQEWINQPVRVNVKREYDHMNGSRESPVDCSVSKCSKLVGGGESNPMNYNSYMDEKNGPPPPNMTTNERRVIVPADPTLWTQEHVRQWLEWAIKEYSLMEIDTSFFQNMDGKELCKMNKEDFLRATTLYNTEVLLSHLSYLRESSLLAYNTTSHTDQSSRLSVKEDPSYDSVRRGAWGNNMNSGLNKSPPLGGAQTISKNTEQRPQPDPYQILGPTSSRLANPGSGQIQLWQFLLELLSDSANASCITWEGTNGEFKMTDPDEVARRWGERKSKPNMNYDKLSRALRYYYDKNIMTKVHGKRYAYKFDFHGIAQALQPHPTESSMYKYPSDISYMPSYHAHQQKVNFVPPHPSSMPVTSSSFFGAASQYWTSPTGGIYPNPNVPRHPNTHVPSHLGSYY
Method in brief: (§1)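 After expression in yeast as GST fusions, human transcription factors were bound to glutathione beads, DNA-barcoded and mixed with a tag-only sample. The pools were incubated with 200 nmole of a 16-mer random double-stranded DNA library in Tris/NaCl/DTT/glycerol buffer (30 min, room temperature), washed and crosslinked with 0.1% formaldehyde. Proximity ligation with BsaI/T4 ligase ran for 1 h at 37 °C, before PCR amplification and sequencing on an Illumina NextSeq500. Binding signal is a hexamer's read frequency for a factor divided by its frequency for the tag-only sample.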

[2] = target: T2, ELK1 (Homo sapiens, UniProt P19419 1-428)
T2 sequence: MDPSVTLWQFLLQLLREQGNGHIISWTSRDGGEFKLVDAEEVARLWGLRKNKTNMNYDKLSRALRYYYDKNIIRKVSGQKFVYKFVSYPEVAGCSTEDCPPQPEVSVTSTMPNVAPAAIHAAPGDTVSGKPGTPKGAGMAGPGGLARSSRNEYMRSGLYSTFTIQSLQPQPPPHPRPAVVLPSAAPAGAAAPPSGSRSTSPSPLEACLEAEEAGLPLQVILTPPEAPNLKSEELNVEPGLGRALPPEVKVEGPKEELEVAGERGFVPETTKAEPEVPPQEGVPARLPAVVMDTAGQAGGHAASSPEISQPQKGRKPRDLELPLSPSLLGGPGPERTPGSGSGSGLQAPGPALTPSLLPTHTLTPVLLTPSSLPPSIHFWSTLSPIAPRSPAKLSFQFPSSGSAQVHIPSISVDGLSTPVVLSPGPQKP
Method in brief: as §1

[3] = target: T3, GABPA (Homo sapiens, UniProt Q06546 1-454)
T3 sequence: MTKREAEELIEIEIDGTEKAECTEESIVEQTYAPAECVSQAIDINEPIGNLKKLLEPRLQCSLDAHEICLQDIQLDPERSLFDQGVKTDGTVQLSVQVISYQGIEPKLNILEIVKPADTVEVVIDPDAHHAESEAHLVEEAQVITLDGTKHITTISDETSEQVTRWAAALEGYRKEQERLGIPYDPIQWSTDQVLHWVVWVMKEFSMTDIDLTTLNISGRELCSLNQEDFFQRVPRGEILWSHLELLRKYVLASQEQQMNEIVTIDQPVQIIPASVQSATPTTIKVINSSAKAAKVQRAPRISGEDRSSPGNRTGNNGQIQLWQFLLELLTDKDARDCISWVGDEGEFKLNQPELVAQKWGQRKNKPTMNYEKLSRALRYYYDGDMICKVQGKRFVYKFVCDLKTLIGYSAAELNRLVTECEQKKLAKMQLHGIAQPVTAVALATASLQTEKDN
Method in brief: as §1

[4] = target: T4, ERG (Homo sapiens, UniProt P11308 1-479)
T4 sequence: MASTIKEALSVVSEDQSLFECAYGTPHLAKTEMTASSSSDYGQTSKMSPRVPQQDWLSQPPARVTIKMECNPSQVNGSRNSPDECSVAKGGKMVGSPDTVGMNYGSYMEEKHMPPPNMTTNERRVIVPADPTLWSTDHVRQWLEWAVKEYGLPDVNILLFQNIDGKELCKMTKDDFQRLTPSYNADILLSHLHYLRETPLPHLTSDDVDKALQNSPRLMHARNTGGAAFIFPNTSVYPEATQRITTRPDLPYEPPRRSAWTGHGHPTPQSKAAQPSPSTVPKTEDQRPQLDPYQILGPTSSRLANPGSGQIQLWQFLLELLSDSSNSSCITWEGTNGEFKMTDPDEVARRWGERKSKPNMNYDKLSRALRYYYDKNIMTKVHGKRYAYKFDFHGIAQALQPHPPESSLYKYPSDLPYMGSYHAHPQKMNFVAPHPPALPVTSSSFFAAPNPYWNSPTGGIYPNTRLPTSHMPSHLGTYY
Method in brief: as §1

[5] = target: ELF1 (Homo sapiens, UniProt P32519 1-619)
Method in brief: as §1

[6] = target: T5, EHF (Homo sapiens, UniProt Q9NZC4 1-300)
T5 sequence: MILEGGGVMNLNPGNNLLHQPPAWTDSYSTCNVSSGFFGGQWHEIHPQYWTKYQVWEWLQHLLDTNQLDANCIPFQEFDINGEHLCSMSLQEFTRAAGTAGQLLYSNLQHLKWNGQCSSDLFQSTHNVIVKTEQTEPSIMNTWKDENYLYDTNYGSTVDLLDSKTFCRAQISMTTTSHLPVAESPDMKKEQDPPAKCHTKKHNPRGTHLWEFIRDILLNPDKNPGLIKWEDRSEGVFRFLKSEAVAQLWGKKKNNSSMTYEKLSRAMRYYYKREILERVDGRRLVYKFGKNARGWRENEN
Method in brief: as §1

[7] = target: SPI1 (Homo sapiens, UniProt P17947 1-270)
Method in brief: as §1

[8] = target: T6, ELK3 (Homo sapiens, UniProt P41970 1-407)
T6 sequence: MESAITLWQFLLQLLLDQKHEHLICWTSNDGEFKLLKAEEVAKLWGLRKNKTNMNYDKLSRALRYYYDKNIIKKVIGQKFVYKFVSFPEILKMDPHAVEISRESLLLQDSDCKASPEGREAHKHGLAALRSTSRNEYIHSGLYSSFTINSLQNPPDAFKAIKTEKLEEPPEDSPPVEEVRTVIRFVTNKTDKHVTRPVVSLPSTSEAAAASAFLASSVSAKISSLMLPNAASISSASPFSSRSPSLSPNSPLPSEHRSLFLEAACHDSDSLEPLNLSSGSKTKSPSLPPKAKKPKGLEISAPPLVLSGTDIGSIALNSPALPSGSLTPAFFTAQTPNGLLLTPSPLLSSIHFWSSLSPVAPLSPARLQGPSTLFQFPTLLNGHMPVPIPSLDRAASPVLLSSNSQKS
Method in brief: as §1

[9] = target: T7, FEV (Homo sapiens, UniProt Q99581 1-238)
T7 sequence: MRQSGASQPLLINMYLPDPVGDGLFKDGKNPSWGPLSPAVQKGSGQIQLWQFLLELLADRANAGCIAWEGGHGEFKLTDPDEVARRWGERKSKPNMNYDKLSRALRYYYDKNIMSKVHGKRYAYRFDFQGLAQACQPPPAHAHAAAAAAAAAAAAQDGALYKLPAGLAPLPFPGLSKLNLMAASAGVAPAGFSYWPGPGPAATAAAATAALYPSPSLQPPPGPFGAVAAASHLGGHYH
Method in brief: as §1

[10] = target: ETV5 (Homo sapiens, UniProt P41161 1-510)
Method in brief: as §1

[11] = target: T8, SPIC (Homo sapiens, UniProt Q8N5J4 1-248)
T8 sequence: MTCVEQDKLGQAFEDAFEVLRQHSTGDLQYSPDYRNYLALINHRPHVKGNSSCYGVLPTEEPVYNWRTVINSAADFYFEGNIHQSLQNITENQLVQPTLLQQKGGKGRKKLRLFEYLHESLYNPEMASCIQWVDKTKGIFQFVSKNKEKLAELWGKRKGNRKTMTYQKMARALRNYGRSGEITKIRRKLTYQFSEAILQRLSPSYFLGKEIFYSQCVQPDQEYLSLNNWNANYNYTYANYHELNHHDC
Method in brief: as §1

[12] = target: ELF4 (Homo sapiens, UniProt Q99607 1-663)
Method in brief: as §1

[13] = target: ETV1 (Homo sapiens, UniProt P50549 1-477)
Method in brief: as §1

[14] = target: T9, ERF (Homo sapiens, UniProt P50548 1-548)
T9 sequence: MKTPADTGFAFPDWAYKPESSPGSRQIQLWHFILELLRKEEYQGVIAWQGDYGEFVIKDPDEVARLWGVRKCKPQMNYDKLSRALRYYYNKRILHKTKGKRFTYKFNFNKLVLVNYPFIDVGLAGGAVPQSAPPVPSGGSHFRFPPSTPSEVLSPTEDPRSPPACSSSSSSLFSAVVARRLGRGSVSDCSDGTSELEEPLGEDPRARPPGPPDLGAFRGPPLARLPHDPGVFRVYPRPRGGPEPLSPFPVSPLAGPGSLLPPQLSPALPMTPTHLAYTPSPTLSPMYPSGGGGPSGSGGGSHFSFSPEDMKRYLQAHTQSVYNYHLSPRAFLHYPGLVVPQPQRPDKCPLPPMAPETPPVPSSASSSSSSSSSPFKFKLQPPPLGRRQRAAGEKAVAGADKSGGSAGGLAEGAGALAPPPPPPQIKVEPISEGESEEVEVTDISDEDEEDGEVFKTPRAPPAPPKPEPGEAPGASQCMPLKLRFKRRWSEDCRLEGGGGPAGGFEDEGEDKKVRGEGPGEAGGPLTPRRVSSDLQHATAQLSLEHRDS
Method in brief: as §1

[15] = target: T10, SPDEF (Homo sapiens, UniProt O95238 1-335)
T10 sequence: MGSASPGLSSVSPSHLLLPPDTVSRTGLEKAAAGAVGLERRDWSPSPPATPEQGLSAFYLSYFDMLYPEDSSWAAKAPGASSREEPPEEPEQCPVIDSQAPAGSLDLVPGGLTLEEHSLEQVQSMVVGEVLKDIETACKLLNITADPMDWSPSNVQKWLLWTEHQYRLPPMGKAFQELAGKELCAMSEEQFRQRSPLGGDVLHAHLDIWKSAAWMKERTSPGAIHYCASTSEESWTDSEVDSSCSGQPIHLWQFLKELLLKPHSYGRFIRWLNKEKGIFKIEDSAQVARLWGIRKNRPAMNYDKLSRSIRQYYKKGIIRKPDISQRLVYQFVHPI
Method in brief: as §1

[16] = target: T11, ETV3 (Homo sapiens, UniProt P41162-2 1-143)
T11 sequence: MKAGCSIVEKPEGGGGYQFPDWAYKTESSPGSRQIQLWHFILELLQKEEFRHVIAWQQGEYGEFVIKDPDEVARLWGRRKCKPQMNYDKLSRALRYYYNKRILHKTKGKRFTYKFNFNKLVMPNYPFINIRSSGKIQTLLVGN
Method in brief: as §1

[17] = target: ETV6 (Homo sapiens, UniProt P41212 1-452)
Method in brief: as §1

[18] = target: T12, ETS2 (Homo sapiens, UniProt P15036 1-469)
T12 sequence: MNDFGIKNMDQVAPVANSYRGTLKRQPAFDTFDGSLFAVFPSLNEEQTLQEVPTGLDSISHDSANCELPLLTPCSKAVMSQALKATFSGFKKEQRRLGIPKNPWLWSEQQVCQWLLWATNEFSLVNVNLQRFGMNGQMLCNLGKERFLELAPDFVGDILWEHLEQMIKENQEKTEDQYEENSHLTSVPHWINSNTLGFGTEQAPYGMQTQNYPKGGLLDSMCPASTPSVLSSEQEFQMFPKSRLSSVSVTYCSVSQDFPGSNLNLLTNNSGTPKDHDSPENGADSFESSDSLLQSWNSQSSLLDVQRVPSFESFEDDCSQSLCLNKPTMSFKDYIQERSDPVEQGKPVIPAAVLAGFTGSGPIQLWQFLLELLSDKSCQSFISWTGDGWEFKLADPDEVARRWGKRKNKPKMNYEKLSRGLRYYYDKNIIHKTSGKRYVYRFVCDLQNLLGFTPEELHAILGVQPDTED
Method in brief: as §1

Sequence of ETV5 (P41161 whole entry): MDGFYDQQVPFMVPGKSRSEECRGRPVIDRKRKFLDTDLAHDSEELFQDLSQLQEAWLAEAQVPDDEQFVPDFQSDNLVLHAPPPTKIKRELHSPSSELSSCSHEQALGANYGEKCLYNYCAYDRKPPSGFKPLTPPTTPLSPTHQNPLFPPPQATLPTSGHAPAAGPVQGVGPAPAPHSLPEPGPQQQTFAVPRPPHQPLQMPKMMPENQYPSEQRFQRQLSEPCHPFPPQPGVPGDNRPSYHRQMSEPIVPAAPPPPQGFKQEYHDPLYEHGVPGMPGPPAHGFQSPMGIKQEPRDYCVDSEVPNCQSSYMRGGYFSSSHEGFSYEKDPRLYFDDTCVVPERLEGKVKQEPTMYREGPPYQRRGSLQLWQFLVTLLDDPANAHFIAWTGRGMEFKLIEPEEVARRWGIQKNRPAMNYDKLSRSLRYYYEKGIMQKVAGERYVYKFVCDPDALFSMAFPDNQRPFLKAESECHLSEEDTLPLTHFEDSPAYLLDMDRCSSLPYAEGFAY
Sequence of ELF4 (Q99607 whole entry): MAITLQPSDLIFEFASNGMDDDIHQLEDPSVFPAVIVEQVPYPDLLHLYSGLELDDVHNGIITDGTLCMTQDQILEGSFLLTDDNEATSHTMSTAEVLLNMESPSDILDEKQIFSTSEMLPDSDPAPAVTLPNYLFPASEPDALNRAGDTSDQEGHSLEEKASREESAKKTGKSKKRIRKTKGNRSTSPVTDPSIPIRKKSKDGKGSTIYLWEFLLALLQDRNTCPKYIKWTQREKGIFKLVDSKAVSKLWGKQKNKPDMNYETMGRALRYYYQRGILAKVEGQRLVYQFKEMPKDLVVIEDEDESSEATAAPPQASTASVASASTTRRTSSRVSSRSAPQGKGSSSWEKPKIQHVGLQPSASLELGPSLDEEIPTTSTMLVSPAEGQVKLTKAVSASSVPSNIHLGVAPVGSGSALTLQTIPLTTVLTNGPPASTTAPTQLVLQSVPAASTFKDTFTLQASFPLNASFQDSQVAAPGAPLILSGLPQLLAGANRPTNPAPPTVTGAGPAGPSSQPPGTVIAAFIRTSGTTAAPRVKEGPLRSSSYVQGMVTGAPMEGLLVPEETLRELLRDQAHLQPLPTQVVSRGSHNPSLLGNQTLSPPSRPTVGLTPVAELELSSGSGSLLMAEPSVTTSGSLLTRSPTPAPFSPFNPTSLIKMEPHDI
Sequence of ETV1 (P50549 whole entry): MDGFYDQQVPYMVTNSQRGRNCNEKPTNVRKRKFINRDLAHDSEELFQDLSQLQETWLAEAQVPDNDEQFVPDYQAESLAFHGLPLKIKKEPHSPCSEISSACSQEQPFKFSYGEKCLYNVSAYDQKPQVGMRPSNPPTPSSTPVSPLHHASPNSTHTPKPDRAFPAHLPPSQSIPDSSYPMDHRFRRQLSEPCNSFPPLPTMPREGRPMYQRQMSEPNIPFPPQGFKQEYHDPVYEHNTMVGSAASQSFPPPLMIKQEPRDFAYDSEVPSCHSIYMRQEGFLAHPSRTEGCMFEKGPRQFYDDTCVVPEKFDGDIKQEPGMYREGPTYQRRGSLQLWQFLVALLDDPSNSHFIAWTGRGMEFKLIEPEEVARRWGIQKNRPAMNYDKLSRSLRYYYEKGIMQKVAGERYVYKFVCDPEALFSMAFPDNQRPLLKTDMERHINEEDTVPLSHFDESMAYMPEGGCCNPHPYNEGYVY
Sequence of ELF1 (P32519 whole entry): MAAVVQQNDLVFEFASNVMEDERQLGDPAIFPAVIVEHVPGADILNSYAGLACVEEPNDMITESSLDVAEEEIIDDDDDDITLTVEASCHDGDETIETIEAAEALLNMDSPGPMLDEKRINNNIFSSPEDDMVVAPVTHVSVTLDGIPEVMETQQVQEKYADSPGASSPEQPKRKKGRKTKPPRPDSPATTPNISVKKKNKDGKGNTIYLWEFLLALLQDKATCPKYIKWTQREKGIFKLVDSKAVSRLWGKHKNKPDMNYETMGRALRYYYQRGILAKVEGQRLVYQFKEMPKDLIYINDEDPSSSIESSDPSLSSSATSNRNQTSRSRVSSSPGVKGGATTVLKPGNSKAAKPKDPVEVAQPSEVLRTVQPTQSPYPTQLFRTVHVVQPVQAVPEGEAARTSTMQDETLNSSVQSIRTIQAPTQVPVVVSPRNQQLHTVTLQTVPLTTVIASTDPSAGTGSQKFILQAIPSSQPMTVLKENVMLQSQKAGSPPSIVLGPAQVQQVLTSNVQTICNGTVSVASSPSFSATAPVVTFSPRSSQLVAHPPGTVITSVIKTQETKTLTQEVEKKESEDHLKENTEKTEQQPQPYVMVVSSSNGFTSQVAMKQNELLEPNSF
Sequence of ETV6 (P41212 whole entry): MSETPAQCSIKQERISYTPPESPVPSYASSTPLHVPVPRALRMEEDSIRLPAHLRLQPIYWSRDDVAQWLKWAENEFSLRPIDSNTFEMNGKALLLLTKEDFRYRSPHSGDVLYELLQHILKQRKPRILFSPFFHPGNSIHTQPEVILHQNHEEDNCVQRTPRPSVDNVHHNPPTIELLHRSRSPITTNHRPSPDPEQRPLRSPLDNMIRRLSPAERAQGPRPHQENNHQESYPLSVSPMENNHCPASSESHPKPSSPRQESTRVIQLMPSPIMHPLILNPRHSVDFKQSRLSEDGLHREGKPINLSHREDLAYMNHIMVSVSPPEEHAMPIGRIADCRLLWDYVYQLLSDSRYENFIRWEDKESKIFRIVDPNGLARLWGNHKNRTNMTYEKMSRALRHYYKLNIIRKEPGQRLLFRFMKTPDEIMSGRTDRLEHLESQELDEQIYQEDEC

Sequence	binding signal [1]	binding signal [2]	binding signal [3]	binding signal [4]	binding signal [5]	binding signal [6]	binding signal [7]	binding signal [8]	binding signal [9]	binding signal [10]	binding signal [11]	binding signal [12]	binding signal [13]	binding signal [14]	binding signal [15]	binding signal [16]	binding signal [17]	binding signal [18]
CCCCGT	1.05 fold enrichment (6-mer frequency, TF over GST control)	1.08 fold enrichment (6-mer frequency, TF over GST control)	1.02 fold enrichment (6-mer frequency, TF over GST control)	1.1 fold enrichment (6-mer frequency, TF over GST control)	1.06 fold enrichment (6-mer frequency, TF over GST control)	1.13 fold enrichment (6-mer frequency, TF over GST control)	1.1 fold enrichment (6-mer frequency, TF over GST control)	1.09 fold enrichment (6-mer frequency, TF over GST control)	1.01 fold enrichment (6-mer frequency, TF over GST control)	1.03 fold enrichment (6-mer frequency, TF over GST control)	1.05 fold enrichment (6-mer frequency, TF over GST control)	1.07 fold enrichment (6-mer frequency, TF over GST control)	1 fold enrichment (6-mer frequency, TF over GST control)	1.13 fold enrichment (6-mer frequency, TF over GST control)	1 fold enrichment (6-mer frequency, TF over GST control)	1.06 fold enrichment (6-mer frequency, TF over GST control)	1.08 fold enrichment (6-mer frequency, TF over GST control)	
GGCCCC	1.02 fold enrichment (6-mer frequency, TF over GST control)		1.03 fold enrichment (6-mer frequency, TF over GST control)	1.04 fold enrichment (6-mer frequency, TF over GST control)	1.02 fold enrichment (6-mer frequency, TF over GST control)		1.03 fold enrichment (6-mer frequency, TF over GST control)		1.06 fold enrichment (6-mer frequency, TF over GST control)	1.02 fold enrichment (6-mer frequency, TF over GST control)	1.01 fold enrichment (6-mer frequency, TF over GST control)	1 fold enrichment (6-mer frequency, TF over GST control)	1.03 fold enrichment (6-mer frequency, TF over GST control)		1.05 fold enrichment (6-mer frequency, TF over GST control)	1.05 fold enrichment (6-mer frequency, TF over GST control)		1.03 fold enrichment (6-mer frequency, TF over GST control)
